Values joined by “and” are separate entries in the source; they are usually repeats but may differ in a detail not shown here. Identical values can stand only once. The campaign covered roughly 18,000 compounds. About 1,200 (6.7%) were called active. Another 16% or so got no clear call; they are omitted. Calls follow the shape of the full dose curve; tested in HEK293 cells. This excerpt belongs to a sample that is enriched for actives.
Assay: qHTS for Inhibitors of binding or entry into cells for Marburg Virus
Settings: Marburg virus pseudotype entry/binding inhibition, cell-based; series mostly up to 49.2 µM; activity change, negative = inhibition: at the top concentration
% is scaled to controls: 0 for no effect and ±100 for the full control effect; potency is read from the fitted curve at half-maximal effect.

| Compound | Potency | activity change, negative = inhibition |
| --- | --- | --- |
| COc1ccc(C2=C(N3CCc4ccccc43)C(=O)NC2=O)cc1 |  | 28.3% (inactive) |
| CCCCC/C=C\C/C=C\C/C=C\CCCCCCC(N)=O |  | -17.1% (inactive) |
| O=S1(=O)CC(O)c2cc(Br)ccc2N1Cc1cccc(F)c1 (stereo not drawn) |  | 25.4% (inactive) |
| CC(=O)OC[C@H]1O[C@@H](O[C@H]2[C@H](O)[C@@H](OC(=O)c3ccccc3C(=O)O)[C@H](O)O[C@@H]2COC(C)=O)[C@H](O)[C@@H](OC(=O)c2ccccc2C(=O)O)[C@@H]1O | 3.55 µM (active) |  |
| CCOC(=O)[C@@]12C3[C@@H](CCN3C(=O)N[C@@H]1c1ccccc1)[C@@H]2C (stereo partly drawn) |  | -11.3% [at 8.59 µM] (inactive) |
| CC1(OC(=O)c2ccc(Cl)nc2)C(=O)Cc2cc(-c3ccsc3)ncc2C1=O (stereo not drawn) |  | -19.4% [at 8.59 µM] (inactive) |
| CCN1C(=S)NC(c2cccc(C(F)(F)F)c2)C(C(=O)OC)=C1C (stereo not drawn) |  | 95.8% [at 8.59 µM] (inactive) |
| CCOC(=O)C1=C(C(=O)OCC)C(C(=O)OCC)N(S(=O)(=O)C(F)(F)F)c2ccccc21 (stereo not drawn) |  | inactive |
| CCC(C(=O)OCCN(CC)CC)c1ccccc1 (stereo not drawn) |  | 2.21% (inactive) |
| CN1C(=O)CN2CCc3ccccc3C2c2cc(Cl)ccc21 (stereo not drawn) |  | -3.29% (inactive) |
| O=S1(=O)CCSCCN1Cc1ccccc1F |  | 20.8% (inactive) |
| COc1ccc(-c2c(C)cc3oc(=O)cc(-c4ccccc4)c3c2C)cc1F |  | 0.588% (inactive) |
| O=C(O)C1CCCN(CCC=C(c2ccccc2)c2ccccc2)C1 (stereo not drawn) |  | inactive |
| CCCCN1CC(COc2ccccc2)Oc2cccc(F)c2S1(=O)=O (stereo not drawn) |  | inactive |
| CCCCC/C=C\C/C=C\C/C=C\CCCCC(=O)NCC(=O)O |  | 6.5% (inactive) |
| CCOC(=O)C1=C(C)c2ccccc2OC1C(=O)OCC (stereo not drawn) |  | -10.6% (inactive) |
| C=CCC(C)(O)c1ccco1 (stereo not drawn) |  | inactive |
| COC(=O)N[C@@H](c1ccccc1)[C@]1(C(=O)OC)CCCC1=O |  | -27.3% [at 8.59 µM] (inactive) |
| CC(C)CNc1cccc2c1S(=O)(=O)N[C@H](CC(C)C)CO2 |  | 21.9% (inactive) |
| CCN(CC)CCCC(C)Nc1ccnc2cc(Cl)ccc12 (stereo not drawn) | 10 µM (active) and 5.01 µM (active) |  |
| CCOC(OCC)OCC |  | 4.67% (inactive) |
| CC(=O)OC[C@H]1O[C@H](C#CC2=CCCCC2)C=C[C@H]1OC(C)=O |  | -20.8% [at 8.59 µM] (inactive) |
| CC[C@H](C)[C@H](NC(=O)[C@H](CCCNC(=N)N)NC(=O)[C@H](CCCNC(=N)N)NC(=O)[C@H](CC(C)C)NC(=O)[C@H](Cc1ccccc1)NC(=O)CNC(=O)CNC(=O)[C@@H](N)Cc1ccc(O)cc1)C(=O)N[C@@H](CCCNC(=N)N)C(=O)N1CCC[C@H]1C(=O)N[C@@H](CCCCN)C(=O)N[C@@H](CC(C)C)C(=O)N[C@@H](CCCCN)C(=O)N[C@@H](Cc1c[nH]c2ccccc12)C(=O)N[C@@H](CC(=O)O)C(=O)N[C@@H](CC(N)=O)C(=O)N[C@@H](CCC(N)=O)C(=O)O |  | 5.11% (inactive) |
| CC[C@@H]1CN2CC[C@@H]1C[C@H]2[C@H](O)c1ccnc2ccc(OC)cc12 | 31.6 µM (active) |  |

| Compound | Potency | activity change, negative = inhibition |
| --- | --- | --- |
| O=C1OCCN1C(=O)[C@H]1[C@H](c2ccccc2)C(c2ccc(F)cc2)=NN1c1ccccc1 |  | -2.52% (inactive) |
| Oc1ccc(-c2c(-c3ccccc3)nn3c(C(F)(F)F)cc(C(F)(F)F)nc23)cc1 |  | inactive |
| CC(=O)OC[C@H]1O[C@H](C#Cc2ccccc2)C=C[C@@H]1OC(C)=O |  | 21% [at 8.59 µM] (inactive) |
| COCCN1C(=O)N[C@@H](CCc2ccccc2)[C@H](C(C)=O)[C@H]1C |  | -2.21% [at 8.59 µM] (inactive) |
| Cc1ccccc1Nc1oc(-c2ccccc2)nc1C(C)(C)C |  | -15% [at 8.59 µM] (inactive) |
| Oc1c(Cl)cc(Cl)c(Cl)c1Cc1c(O)c(Cl)cc(Cl)c1Cl | 15.8 µM (active) |  |
| CC[C@H]1C[C@H](C=CCC(C(=O)OC)C(=O)OC)OP(=O)(OC)O1 (stereo partly drawn) |  | 30.3% (inactive) |
| CCOC(=O)N1CCC(N2CCOc3ccc(CN4CCC(O)(c5cccnc5)CC4)cc3C2)CC1 |  | -28.6% (inactive) |
| COC12CC[C@@]3(C[C@@H]1C(C)(O)C(C)(C)C)[C@H]1Cc4ccc(O)c5c4[C@@]3(CCN1CC1CC1)[C@H]2O5 (stereo partly drawn) | 15.8 µM (active) |  |
| CC(C)(Cc1c[nH]c2ccc(Cl)cc12)NCCOc1ccccc1OCC1CC1 | 11.2 µM (active) and 8.91 µM (active) |  |
| COc1ccc(C2CC(=O)Oc3ccc(C(C)(C)C)cc32)cc1 (stereo not drawn) |  | 4.9% (inactive) |
| CN1CCC[C@@H]1CCO[C@](C)(c1ccccc1)c1ccc(Cl)cc1 | 14.1 µM (active) and 28.2 µM (active) |  |
| CC(C)c1cc(C(=O)N2CCOc3ccc(CN4CCC(Oc5cccnc5)CC4)cc3C2)n[nH]1 |  | 25.6% (inactive) |
| CC(C)[C@H]1CC[C@@H](C)C[C@H]1O |  | -12.9% (inactive) |
| C=CCN1C(=O)N(Cc2ccccc2)c2ccccc2S1(=O)=O |  | 11% (inactive) |
| Cc1cnc(C)c(-c2cc(F)c3c(c2)CC(CNC(=O)c2cccc(Cn4cccn4)c2)O3)n1 (stereo not drawn) |  | 10.3% (inactive) |
| OC[C@H]1O[C@H](C#Cc2ccccc2)C=C[C@H]1O |  | 19.6% [at 8.59 µM] (inactive) |
| COC(=O)C=C[C@H]1c2ccccc2[C@@H](OC)[C@@H]1C |  | 16.3% [at 8.59 µM] (inactive) and -4.37% [at 8.59 µM] (inactive) |
| O=C(C1CCCCC1)N1C[C@@H](n2cc(C3CC3)nn2)[C@@H](O)C[C@@H]1c1ccccc1 |  | -1.69% (inactive) |
| COC(=O)C12C[C@H](C)C3C(C)C(c4ccccc4C31)N2C(=O)C(F)(F)F (stereo partly drawn) |  | -25.2% [at 8.59 µM] (inactive) |
| CC(C)(C)OC(=O)NCCCCC1=CC2=CC(=O)C(C)(OC(=O)c3cccs3)C(=O)C2=CO1 (stereo not drawn) |  | -6.53% (inactive) |
| c1ccc(CN2CCN(Cc3ccc4c(c3)CN(Cc3c[nH]c5ccccc35)CCO4)CC2)nc1 | 10 µM (active) |  |
| CCOC(=O)N1CCN(Cc2ccc3c(c2)CN(C(=O)c2cccc(-n4cccn4)c2)CCO3)CC1 |  | -8.81% (inactive) |
| COc1ccc(CNS(=O)(=O)c2cc(Br)ccc2Br)cc1 |  | 18.8% (inactive) |
